# From PubChem BioAssay
# FBW7 act = activators of human E3 ligase FBW7; AlphaScreen FBW7–phospho-cyclin E peptide binding, activator screen; normalized activity (activation), % at 26.1 µM; 650,000 compounds, 0.13% hits; AID 1259310; in the data active = normalized activity above about 1.9%;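 note: purified mutant Fbw7 with reduced substrate affinity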
# MITF primary = human MITF inhibition, primary screen. O75030. AlphaScreen MITF homodimerization, bead proximity signal. inhibition, % at 2.6 µM. 650,000 compounds, 0.91% hits. AID 1259374; in the data active = inhibition above about 50%;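 note: 0% = vehicle wells with protein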
# Target sequence (O75030 whole entry, looked up): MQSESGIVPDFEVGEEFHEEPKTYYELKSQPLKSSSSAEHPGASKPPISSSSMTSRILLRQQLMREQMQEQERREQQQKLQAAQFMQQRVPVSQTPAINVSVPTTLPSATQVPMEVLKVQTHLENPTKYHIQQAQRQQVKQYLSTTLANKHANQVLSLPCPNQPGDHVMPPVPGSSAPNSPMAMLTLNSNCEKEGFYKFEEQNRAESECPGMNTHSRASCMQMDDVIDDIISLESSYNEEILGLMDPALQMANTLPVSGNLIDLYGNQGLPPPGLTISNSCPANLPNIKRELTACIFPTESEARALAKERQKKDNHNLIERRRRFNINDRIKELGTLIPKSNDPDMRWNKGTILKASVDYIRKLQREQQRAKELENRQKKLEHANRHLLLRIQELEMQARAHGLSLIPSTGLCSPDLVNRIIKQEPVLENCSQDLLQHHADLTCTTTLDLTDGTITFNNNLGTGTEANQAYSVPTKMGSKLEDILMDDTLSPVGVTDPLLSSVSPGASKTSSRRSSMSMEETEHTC
# TEAD-YAP inh = TEAD-YAP interaction inhibition; 640,000 compounds, 1.4% hits; inhibition, % at 9.12 µM; HEK-TIYL cells, TEAD-Gal4/YAP UAS-luciferase luminescence; in the data active = inhibition above about 32%;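 note: 0% = median of test compound wells and 100% = reference inhibitor wells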
# GPR151 activ = activators of human GPR151; PathHunter beta-arrestin GPR151 cells, luminescence; activation, % at 11.2 µM; AID 1508602; 650,000 compounds, 1% hits; in the data active = activation above about 4.9%;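 note: 0% = median of compound wells and 100% = cells with positive control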
# * marks the source's active call; other numbers are inactive results. Most compounds without a hit are left out; they make up all but 3.4% or so of the library.
SMILES,FBW7 act,MITF primary,TEAD-YAP inh,GPR151 activ
CCC(C)c1ccccc1OCC(O)CN1CCCCC1 (configuration not stated),0,-2,16,0
Cc1ccccc1CN1CCN2C(=O)[C@@H]3CCCN3C(=O)[C@H]2C1,1,17,46*,-1
NC(=O)Cn1nnc(-c2ccccc2F)n1,0,-10,0,2
CCOC(=O)C1(CC2CCCCO2)CCN(Cc2cnc(SC)nc2)CC1 (configuration not stated),0,0,-9,2
COc1cccc(C(=O)Nc2ccc3nc(N4CCN(c5ncccn5)CC4)cc(C)c3c2)c1OC,0,12,43*,2
c1ccc(CN2CCC(NCc3ccc(N4CCOCC4)cc3)CC2)cc1,0,68*,-6,1
Cc1c(C(=O)Nc2ccc(Oc3ccccc3)cc2)sc2ncnc(N3CCCCC3)c12,0,12,5,3
CC(=O)Nc1ccc(Nc2nc(NCCCN3CCCC3=O)nc3c2ncn3-c2ccsc2)cc1,0,14,40*,-1
OCCNc1nc(-c2cccs2)nc2c1ncn2-c1ccsc1,0,33,67*,0
COc1ccccc1C(=O)NC(=S)Nc1ccc(NC(C)=O)cc1,0,2,-54,0
c1cnc(Nc2nc(NCCN3CCOCC3)c3ncn(-c4ccsc4)c3n2)cn1,0,0,66*,2
COc1ccc(C(=O)C2CCN(S(=O)(=O)c3ccc(F)cc3)CC2)cc1,0,-8,42*,0
Cc1cc(C)c2cc3c(N)c(C(=O)Nc4nccs4)sc3nc2c1,5.4*,5,-16,-1
Cc1nc2ccccc2c2c1CC(C(C)(Cl)Br)O2 (configuration not stated),0,-4,34*,0
C=C(C)CN1C(=O)NC(CC)(C2CCN(Cc3ccccc3C)CC2)C1=O (configuration not stated),1,18,-25,0
CC(c1ccon1)N(C)C(=O)c1cc(COc2cccc3cnccc23)on1 (configuration not stated),0,14,34*,-1
Cc1ccc2nc(-c3cccc(N)c3)oc2c1,1,20,46*,-10
CCn1c(C(=O)O)c(CNCCc2ccccc2)c2ccccc21,1,7,16,0
CN1CCc2c(sc3c2C(=O)NC(c2ccc(O)c(O)c2)N3)C1 (configuration not stated),0,66*,-1,0
CCC(C)N=Cc1c(O)n(-c2ccccc2OC)c(=O)[nH]c1=O (configuration not stated),0,5,0,3
COc1cc(Nc2nc3ccccc3n3cnnc23)cc(OC)c1OC,0,-4,-4,-1
c1ccc(-n2cnc3c(NCCN4CCOCC4)nc(Nc4cnccn4)nc32)cc1,0,13,48*,-1
CCOCCCNc1ccc2nc3ccc(C)cc3c(=O)n2n1,0,8,-55,0
O=C(/C=C/c1ccc(F)cc1)Nc1cc([N+](=O)[O-])ccc1F,0,3,53*,0
CCCCNCC(=O)NN(c1ccccc1)c1ccccc1,0,29,-7,0
SMILES,FBW7 act,MITF primary,TEAD-YAP inh,GPR151 activ
OC1CCC(Nc2nc(NC3CCN(Cc4ccccc4)CC3)c3ncn(-c4ccsc4)c3n2)CC1 (configuration not stated),0,-5,60*,4
COc1ccc(-c2cnc3ccc(NCCc4ccccn4)nn23)cc1,0,-9,36*,0
C=CCOc1ccc(C(=O)N2CCc3c(nc(N4CC(C)OC(C)C4)[nH]c3=O)C2)cc1 (configuration not stated),7.4*,-1,-3,0
COc1cc(S(=O)(=O)NCc2ccncc2)ccc1Cl,0,17,40*,3
Cc1ccc2c(c1)CC(c1nc3ccc(-c4cn[nH]c4)cc3c(=O)[nH]1)CO2 (configuration not stated),0,47,-10,-2
COc1ccc(/C=C2\N=C(c3ccc(Cl)cc3)OC2=O)cc1OC,0,-10,2,-1
CCOC(=O)c1ccc(-c2ccc(/C=N/NC(=O)Cn3nnc(-c4ccccc4)n3)o2)cc1,0,-5,-32,0
CCC[C@@H]1NC(=O)[C@@H]2C[C@H](NCc3ccc(C)cc3)CN2C1=O,0,-9,-8,2
CC(C)CC(=O)CN1C(=O)c2ccccc2C1=O,0,1,-11,2
COc1ccc(CCC(=O)N2CCC3(CC2)OCc2ccccc2O3)cc1,0,0,-5,4
Cc1nc2c(cnn2-c2ccccc2)c(=O)n1-c1cccc2ccccc12,0,7,37*,0
CCOc1ccccc1-c1c2cc(O)c(=O)cc-2oc2cc(O)c(O)cc12,0,103*,6,0
N#CC1=C(N)Oc2ccc3ccccc3c2C1c1cccnc1 (configuration not stated),0,-3,57*,1
O=C(Nc1ccc2c(c1)OCO2)N1CCN(C2CCCCC2)CC1,0,-1,-16,-1
N#CCCN(C(=O)CCl)c1ccccc1F,0,13,46*,-2
CCOc1ccccc1NC(=O)c1ccccc1OC,0,-6,-1,-1
Cc1ccc(CNC(=O)CN(Cc2ccccc2)S(=O)(=O)c2ccccc2)cc1,0,12,5,-1
COc1cccc(NC(=O)c2ccc(C)cc2Cl)c1,0,13,67*,-3
COc1ccc2sc(Nc3nc(-c4ccccn4)cs3)nc2c1,-1,25,37*,4
CCCc1sc(Nc2ccccc2OC)nc1-c1ccc(Cl)c(Cl)c1,0,-2,16,0
Cc1cc(NCCCN(C)C)n2c(nc3ccccc32)c1C#N,0,14,50*,-1
COc1ccc(OC)c(/C=C2\SC(N)=NC2=O)c1,0,58*,-21,1
O=C(Nc1nnc(-c2ccc(Cl)cc2Cl)s1)c1ccc(F)cc1,0,7,6,1
Fc1ccc(C2N(Cc3ccccc3)c3ccccc3N2Cc2ccccc2)cc1,0,5,10,1
CCCc1ccc(Oc2c(C(F)(F)F)oc3cc(OC(C)=O)ccc3c2=O)cc1,0,10,83*,-3
SMILES,FBW7 act,MITF primary,TEAD-YAP inh,GPR151 activ
O=S(=O)(c1ccccc1)c1ccc(-c2nnc(-c3ccccc3Cl)o2)cc1,0,-4,1,1
COc1ccc(/C=N/NC(=O)c2cc([N+](=O)[O-])ccc2O)cc1,0,-5,33*,-9
OC(COc1ccccc1)CN1C2=NCCCN2c2ccccc21 (configuration not stated),2.1*,11,-4,1
O=S(=O)(NC1c2cccc3cccc(c23)C1NCc1ccco1)c1ccc(Cl)cc1 (configuration not stated),0,4,6,0
CCCOC(=O)c1ccc(NC(=O)c2ccc(Cl)c(Cl)c2)cc1,0,4,-4,1
Cn1cccc1/C=C(\C(=O)c1ccccc1)N1C=CC=CC1=C(C#N)C#N,0,-5,61*,0
COc1ccc(NCc2cc3cc4c(cc3n(CC(=O)Nc3cc(C)ccc3C)c2=O)OCO4)cc1,0,3,-6,0
CCOC(=O)N1CCc2c(sc(NC(=O)c3ccc(S(=O)(=O)N4CC(C)CC(C)C4)cc3)c2C(N)=O)C1 (configuration not stated),0,-11,-1,2
